Screening results (PubChem)
IL-2 act: qHTS of IL-2 Activators; IL-2 activation reporter assay, cell-based qHTS; stimulated with anti-CD3/CD4/CD28 beads; in transgenic mouse T cells; activation, % (series mostly up to about 46 µM); actives 0.065% (n = 360,000); in the data active = activation above about 50%; inconclusive = mostly about 30% to 49%
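Using fluorescent plate cytometry, EGFP and DsRed are detected in transgenic mouse T cells stimulated 18 h at 37 degrees C with antibody-coated beads after 60 min compound pretreatment.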
BRCA1 expr up: qHTS Assay to Identify Small Molecule Activators of BRCA1 Expression. Potency, µM (highest dose often 46.1 µM), usual class: activators. actives 1.1% (n = 380,000). AID 624202, 2012. MCF7-BRCA1-FFLuc reporter, luminescence, 48 h; response scale: scaled: vehicle 0%, 10 µM genistein 100%; also: nearly all actives have a fitted effect of over 80% in size
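Using MCF7 cells harboring a BRCA1 firefly luciferase reporter, plated 2 h before compound pinning, the screen measured luminescence after 48 h incubation. Responses were normalized to DMSO and 10 microM genistein, then fitted for concentration-effect.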
p53 reactivator: qHTS assay for re-activators of p53 using a Luc reporter; Potency, µM (highest dose often 92.2 µM), usual class: activators; actives 0.063% (n = 320,000); H1299 p53-A138V BP100-luciferase reporter, luminescence, 24 h; also: nearly all actives have a fitted effect of over 45% in size
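p53-null H1299 cells stably carrying temperature-sensitive p53-A138V and a BP100-luciferase reporter were pinned with compounds (4-point, 1:5 series) and held 24 hrs at 37 deg C. Luminescence was read 10 min after detection reagent.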
Nrf2 activator: qHTS of Nrf2 Activators; AREc32 ARE-luciferase reporter (MCF7-derived line), luminescence, 24 h; Potency, µM (highest dose often 46.1 µM), hits mostly activators; actives 0.31% (n = 410,000); AID 624171, 2012; also: nearly all actives have a fitted effect of over 65% in size
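Nrf2 activation is followed as ARE-luciferase induction in the AREc32 line after one day of compound treatment; luminescence is read with Steady-Glo.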
A549 tox: Nrf2 qHTS screen for inhibitors: counterscreen for cytotoxicity | A549 ARE-Fluc cells, CellTiter-Fluor viability, 18-24 h | Potency, µM (titrated, usually from 46 µM), most hits filed as inhibitors | actives 0.16% (n = 390,000) | AID 504648, 2011
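A549 ARE_Fluc cells in 5% FBS OPTI-MEM were exposed to compounds in concentration-response for 18-24 h at 37 deg C. Viability was read by CellTiter-Fluor fluorescence (Ex 405/Em 525) after 30 min, before the luciferase read.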
Nrf2 inh: Nrf2 qHTS screen for inhibitors. A549 ARE-Fluc reporter, luciferase luminescence, 18-24 h. Potency, µM (highest dose often 46 µM), usual class: inhibitors. actives 2.1% (n = 360,000). AID 504444, 2011; also: nearly all actives have a fitted effect of over 60% in size
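A549 ARE_Fluc cells (5000/well, 5% FBS OPTI-MEM) pre-incubated 2 h, then treated with compounds 18-24 h at 37C/5% CO2 in concentration-response. CellTiter-Fluor viability read first; BugLite luciferase luminescence after 15 min at room temperature gives Nrf2 activity.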
Of the large screens only hits and unclear results are named; the others gave an inactive call; ! = not active in a repeat. The list is not random: actives were taken first. Their share in the collection is about 3.2%. Unless noted, calls follow the shape of the dose curve; as a rule, active = well fitted curve in the direction sought with a large enough effect; inconclusive = small, poorly fitted or top-dose-only effect, or another doubt; inactive = no such curve, though single readings can be large; an effect the other way counts as inactive or inconclusive.

COc1cc(C)ccc1OCC(=O)OCC(=O)c1[nH]c(C)c(C(C)=O)c1C	none
C/C(=N\NC(=S)NCC(C)(C)C)c1cc(F)cc(F)c1O	Nrf2 activator 10µM, A549 tox inconclusive, Nrf2 inh 23µM
COc1ccc(-n2nnnc2C2CCN(S(=O)(=O)c3cccc(C(F)(F)F)c3)CC2)cc1	none (no result: IL-2 act, BRCA1 expr up, p53 reactivator)
COC(=O)C1=C(C)NC(=O)/C1=C\c1cc(C)n(-c2c(C)cccc2C)c1C	p53 reactivator inconclusive, A549 tox 21µM, Nrf2 inh 23µM
O=S(=O)(c1ccc2nc(COc3ccc(Cl)cc3Cl)[nH]c2c1)N1CCOCC1	none
COc1ccc(OC)c(CC(=O)Nc2cc(S(=O)(=O)N3CCCCC3)ccc2C)c1	Nrf2 inh 21µM
O=C(NCc1cccnc1)/C(=C\c1ccc(-c2cccc(Cl)c2)o1)S(=O)(=O)c1ccccc1	Nrf2 activator inconclusive, A549 tox 21µM, Nrf2 inh 21µM
CC(C)OC(=O)CCC(=O)Nc1nc2ccccc2s1	none
O=C1c2ccccc2C(=O)N1c1ccc2ccccc2n1	none (no result: IL-2 act, BRCA1 expr up, p53 reactivator, Nrf2 activator)
CCN(C(=O)C1CCCN(c2ncnc3c2nc2n3CCCCC2)C1)c1cccc(Cl)c1 (centres undefined)	Nrf2 inh 15µM!
Cn1c2ccccc2c2nnc(SCCOc3ccccc3)nc21	Nrf2 inh 5.17µM (no result: IL-2 act, p53 reactivator, Nrf2 activator)
COc1cc(OC)c(NC(=O)CC(c2cccs2)N2Cc3ccccc3C2=O)cc1Cl (centres undefined)	none (no result: IL-2 act, p53 reactivator)
COCCCNC(=O)c1ccc(-n2c(-c3ccccc3)cc3c2CCC(C)C3)cc1 (centres undefined)	Nrf2 activator inconclusive (no result: IL-2 act, BRCA1 expr up, p53 reactivator)
O=C(Nc1ccc(C(F)(F)F)cc1)c1cc(S(=O)(=O)NC2CCCCCC2)ccc1F	A549 tox inconclusive (no result: IL-2 act, BRCA1 expr up, p53 reactivator, Nrf2 inh)
Cn1c(SCC#N)nnc1-c1ccc2c(c1)OCO2	none
O=C(CCN1CCc2ccccc2CC1)c1ccc2c(c1)OCCO2	Nrf2 activator inconclusive, Nrf2 inh 18µM (no result: A549 tox)
CC(NC(=O)c1cc(COc2ccc3ncccc3c2)on1)c1ccc(F)cc1 (centres undefined)	Nrf2 inh inconclusive
O=S(=O)(c1ccc2nc(SCc3ccc(Cl)cc3)[nH]c2c1)N1CCOCC1	Nrf2 inh 23µM
COc1cc(C2CC(=O)Nc3ccc4ccccc4c32)ccc1OC(=O)C(C)C (centres undefined)	none (no result: IL-2 act, BRCA1 expr up, p53 reactivator)
Clc1ccc(OCc2nc3ccccc3[nH]2)cc1	BRCA1 expr up 3.2µM, Nrf2 inh inconclusive
Cc1cc2c(s1)c1cnn(Cc3ccc(C#N)cc3)c(=O)c1n2C	none (no result: IL-2 act, BRCA1 expr up, p53 reactivator, Nrf2 activator)
CN(CC(=O)Nc1ccc(F)cc1)c1ccc(S(=O)(=O)N2CCCCC2)cc1[N+](=O)[O-]	Nrf2 inh 13µM
CCOC(=O)Cn1c(=O)c(-c2cc(Br)ccc2N)nc2ccccc21	IL-2 act 151.8, Nrf2 activator inconclusive
COc1ccccc1CNCC(=O)Nc1cc(S(=O)(=O)N2CCCCC2)ccc1C	none
Nn1c(Nc2ccccc2)nc2ccccc21	BRCA1 expr up 10µM, p53 reactivator inconclusive, Nrf2 inh inconclusive
O=C(CSc1nccn1-c1ccccc1)Nc1nc2ccccc2s1	BRCA1 expr up 11µM (no result: IL-2 act, p53 reactivator, Nrf2 inh)
COc1ccc(C=C2C(=O)OC(C)(C)OC2=O)cc1OC	none
Cc1ccc(NC(=O)c2ccc([N+](=O)[O-])cc2Cl)nc1	BRCA1 expr up 1.1µM, p53 reactivator inconclusive, Nrf2 inh inconclusive
O=C(CN1C(=O)NC2(CCCCC2)C1=O)Nc1ccc(Cl)c(S(=O)(=O)N2CCOCC2)c1	Nrf2 inh 23µM
CNC(=O)CCc1nc(-c2ccc(C(C)(C)C)cc2)no1	BRCA1 expr up inconclusive
O=C(CSc1nc2ccccc2c(=O)n1NC(=O)c1ccccc1)c1ccc(Cl)cc1	BRCA1 expr up 14µM
COC(=O)C(CCSC)NS(=O)(=O)c1ccccc1Br (centres undefined)	none (no result: IL-2 act, BRCA1 expr up, p53 reactivator, Nrf2 activator)
CCS(=O)(=O)c1ccc(O)c(NC(=O)/C=C/c2ccccc2)c1	BRCA1 expr up 13µM
COc1ccc(C2CC(=O)c3cnc4c(-c5ccccc5)c(C)nn4c3C2)c(OC)c1 (centres undefined)	none (no result: IL-2 act, p53 reactivator)
Fc1c(F)c(F)c(N/N=C/c2c[nH]c3ccccc23)c(F)c1F	Nrf2 activator 13µM
COc1cc(/C=C2\CC/C(=C\c3cc(OC)c(OC)c(OC)c3)C2=O)cc(OC)c1OC	none
COc1ccc(-n2cnnc2SCC(=O)Nc2cc(S(=O)(=O)N3CCCCC3)ccc2C)cc1	Nrf2 inh inconclusive
CCc1c(C)nc2ncnn2c1N1CCCC(C(=O)NCc2cccs2)C1 (centres undefined)	Nrf2 inh inconclusive
COc1ccc(-c2cc3ccc(OCC(C)=O)cc3oc2=O)cc1OC	BRCA1 expr up 10µM, p53 reactivator inconclusive, Nrf2 inh inconclusive
COC(=O)c1ccc(C2NC(c3ccc4c(c3)OCO4)=CC(c3ccccc3O)N2)cc1 (centres undefined)	none (no result: IL-2 act, p53 reactivator, Nrf2 activator)
Cn1c(SCc2ccccc2)nnc1-c1ccc2c(c1)OCO2	BRCA1 expr up 6.3µM, p53 reactivator inconclusive, Nrf2 inh inconclusive
CCOc1ccc(Nc2nc3ccccc3n2C)cc1	BRCA1 expr up 2.5µM, Nrf2 inh inconclusive (no result: p53 reactivator)
O=C(NCC1CCCO1)C(c1cccs1)N(Cc1ccccc1Cl)C(=O)c1ccc(-c2ccccc2)[nH]1 (centres undefined)	Nrf2 inh 23µM
COc1cc(S(=O)(=O)Nc2ccc(C)cc2)ccc1N=Cc1c(C)c(C#N)c(=O)n(C)c1O	IL-2 act 448, Nrf2 inh inconclusive
Cc1cc(NC(=O)c2sc(Nc3cccc(C(F)(F)F)c3)nc2N)no1	A549 tox inconclusive, Nrf2 inh 16.4µM
CCCn1c(C)cc(C(=O)COc2ncnc3sccc23)c1C	p53 reactivator inconclusive (no result: Nrf2 inh)
Cc1ccc(C)c(S(=O)(=O)NCc2ccc(C(=O)N3CCN(C)CC3)cc2)c1	none
O=C(CSc1ccc(-c2cccs2)nn1)N1CCCCCC1	BRCA1 expr up 13µM, p53 reactivator inconclusive
CSc1ccccc1OCc1cc(C(=O)N2CCN(c3ccccc3)CC2C)no1 (centres undefined)	BRCA1 expr up 13µM
O=C(CSc1nccn1-c1ccc(Cl)cc1)Nc1cccc2ccccc12	none (no result: IL-2 act, BRCA1 expr up, p53 reactivator, Nrf2 inh)
